Key:
Assay in all cases: DAPPL (digital affinity profiling via proximity ligation, sequencing); 10 mM Tris-HCl pH 7.5, 50 mM NaCl, 1 mM DTT, 4% glycerol, room temperature, 30 min; GST-TFs on glutathione beads, 16-mer random dsDNA library, 0.1% formaldehyde crosslink after washing; high values mean tight binding
FEV = target: T1, FEV (Homo sapiens, UniProt Q99581 1-238); conditions: protein: recombinant; tags: N-terminal GST; dsDNA, one strand shown
T1 sequence: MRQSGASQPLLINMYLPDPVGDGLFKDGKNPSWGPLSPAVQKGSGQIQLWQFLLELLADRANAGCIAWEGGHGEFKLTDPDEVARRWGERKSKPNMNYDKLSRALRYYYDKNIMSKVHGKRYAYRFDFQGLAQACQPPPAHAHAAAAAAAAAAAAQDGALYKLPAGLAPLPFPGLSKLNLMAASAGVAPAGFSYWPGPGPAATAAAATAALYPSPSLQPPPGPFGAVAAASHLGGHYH
How it was run: (§1)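 In yeast, human transcription factors were expressed with a GST fusion, then pulled down on glutathione beads and given DNA barcodes. Pooled with a tag-only sample, they were exposed to 200 nmole of a 16-mer random double-stranded DNA library (Tris/NaCl/DTT/glycerol buffer, room temperature, 30 min), washed, crosslinked with 0.1% formaldehyde, proximity-ligated using BsaI/T4 ligase for 1 h at 37 °C, PCR-amplified and read on an Illumina NextSeq500. Each hexamer's frequency of reads for a factor, divided by the matching frequency for the tag-only sample, gives the binding signal.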

ETV5 = ETV5 (Homo sapiens, UniProt P41161 1-510); conditions: protein: recombinant; tags: N-terminal GST; dsDNA, one strand shown
Chain of ETV5 (P41161 whole entry): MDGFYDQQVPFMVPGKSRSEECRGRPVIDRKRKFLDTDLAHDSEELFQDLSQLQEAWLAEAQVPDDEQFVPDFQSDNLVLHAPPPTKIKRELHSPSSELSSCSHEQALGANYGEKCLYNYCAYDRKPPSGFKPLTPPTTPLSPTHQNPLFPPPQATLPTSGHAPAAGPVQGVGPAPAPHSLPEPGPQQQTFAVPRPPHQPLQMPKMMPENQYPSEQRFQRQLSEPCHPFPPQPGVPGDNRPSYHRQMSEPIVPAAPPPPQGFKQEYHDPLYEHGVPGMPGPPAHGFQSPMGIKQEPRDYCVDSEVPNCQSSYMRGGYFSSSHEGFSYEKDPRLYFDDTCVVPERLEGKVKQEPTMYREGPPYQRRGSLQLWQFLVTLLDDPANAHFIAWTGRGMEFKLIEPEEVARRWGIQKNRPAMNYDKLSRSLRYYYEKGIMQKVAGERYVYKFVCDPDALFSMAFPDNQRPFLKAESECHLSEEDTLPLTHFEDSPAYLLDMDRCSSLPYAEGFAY
How it was run: as §1

HSF1 = HSF1 (Homo sapiens, UniProt Q00613 1-529); conditions: protein: recombinant; tags: N-terminal GST; chain copies: 3; dsDNA, one strand shown
Chain of HSF1 (Q00613 whole entry): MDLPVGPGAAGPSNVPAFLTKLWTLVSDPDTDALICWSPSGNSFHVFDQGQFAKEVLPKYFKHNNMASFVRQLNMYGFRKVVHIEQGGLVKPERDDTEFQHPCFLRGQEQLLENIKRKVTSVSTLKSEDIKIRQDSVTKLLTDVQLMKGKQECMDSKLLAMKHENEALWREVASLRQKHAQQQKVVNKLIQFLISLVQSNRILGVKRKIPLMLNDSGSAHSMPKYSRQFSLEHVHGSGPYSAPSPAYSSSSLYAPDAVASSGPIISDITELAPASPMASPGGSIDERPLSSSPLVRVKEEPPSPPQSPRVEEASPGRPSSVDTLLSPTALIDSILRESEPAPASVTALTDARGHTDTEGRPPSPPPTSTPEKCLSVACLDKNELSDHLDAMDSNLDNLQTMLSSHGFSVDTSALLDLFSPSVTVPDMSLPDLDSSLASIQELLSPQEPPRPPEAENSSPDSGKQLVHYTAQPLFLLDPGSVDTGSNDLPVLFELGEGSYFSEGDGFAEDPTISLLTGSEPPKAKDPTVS
How it was run: as §1

SPIC = target: T2, SPIC (Homo sapiens, UniProt Q8N5J4 1-248); conditions: protein: recombinant; tags: N-terminal GST; dsDNA, one strand shown
T2 sequence: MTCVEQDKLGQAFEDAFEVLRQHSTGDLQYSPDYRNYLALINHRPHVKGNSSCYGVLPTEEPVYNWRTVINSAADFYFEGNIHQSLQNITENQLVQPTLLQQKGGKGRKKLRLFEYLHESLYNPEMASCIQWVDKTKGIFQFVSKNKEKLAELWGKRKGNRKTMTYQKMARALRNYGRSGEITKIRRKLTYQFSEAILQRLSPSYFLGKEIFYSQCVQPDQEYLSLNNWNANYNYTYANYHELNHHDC
How it was run: as §1

ELF4 = ELF4 (Homo sapiens, UniProt Q99607 1-663); conditions: protein: recombinant; tags: N-terminal GST; dsDNA, one strand shown
Chain of ELF4 (Q99607 whole entry): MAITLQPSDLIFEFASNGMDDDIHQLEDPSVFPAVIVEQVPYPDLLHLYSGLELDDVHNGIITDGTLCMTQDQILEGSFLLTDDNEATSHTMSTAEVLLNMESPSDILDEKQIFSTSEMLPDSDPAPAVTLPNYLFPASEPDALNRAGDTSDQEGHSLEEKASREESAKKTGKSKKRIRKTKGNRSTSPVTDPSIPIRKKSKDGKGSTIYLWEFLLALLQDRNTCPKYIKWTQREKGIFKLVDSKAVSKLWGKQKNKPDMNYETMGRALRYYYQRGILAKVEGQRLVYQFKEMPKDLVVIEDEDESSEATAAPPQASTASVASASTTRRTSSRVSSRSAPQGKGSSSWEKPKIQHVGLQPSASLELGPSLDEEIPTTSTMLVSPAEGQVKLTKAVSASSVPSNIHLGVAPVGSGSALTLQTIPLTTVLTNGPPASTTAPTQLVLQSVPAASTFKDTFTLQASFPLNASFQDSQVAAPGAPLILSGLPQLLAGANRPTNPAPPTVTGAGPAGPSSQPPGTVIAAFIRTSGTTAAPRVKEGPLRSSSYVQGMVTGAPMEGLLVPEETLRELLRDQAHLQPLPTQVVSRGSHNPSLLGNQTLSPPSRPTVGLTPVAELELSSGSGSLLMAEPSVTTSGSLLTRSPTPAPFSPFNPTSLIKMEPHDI
How it was run: as §1

ELK4 = target: T3, ELK4 (Homo sapiens, UniProt P28324-2 1-405); conditions: protein: recombinant; tags: N-terminal GST; dsDNA, one strand shown
T3 sequence: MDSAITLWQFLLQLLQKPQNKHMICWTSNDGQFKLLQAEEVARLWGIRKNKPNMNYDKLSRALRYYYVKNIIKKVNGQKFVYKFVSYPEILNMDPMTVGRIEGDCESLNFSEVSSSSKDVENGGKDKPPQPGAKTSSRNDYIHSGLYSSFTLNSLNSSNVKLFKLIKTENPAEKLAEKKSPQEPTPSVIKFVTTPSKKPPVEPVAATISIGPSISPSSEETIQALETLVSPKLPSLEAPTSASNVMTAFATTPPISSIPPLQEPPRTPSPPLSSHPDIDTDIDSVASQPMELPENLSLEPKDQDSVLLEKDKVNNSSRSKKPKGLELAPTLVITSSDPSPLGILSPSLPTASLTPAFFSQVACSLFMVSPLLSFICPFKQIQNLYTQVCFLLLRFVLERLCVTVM
How it was run: as §1

ETV2 = target: T4, ETV2 (Homo sapiens, UniProt O00321 1-342); conditions: protein: recombinant; tags: N-terminal GST; dsDNA, one strand shown
T4 sequence: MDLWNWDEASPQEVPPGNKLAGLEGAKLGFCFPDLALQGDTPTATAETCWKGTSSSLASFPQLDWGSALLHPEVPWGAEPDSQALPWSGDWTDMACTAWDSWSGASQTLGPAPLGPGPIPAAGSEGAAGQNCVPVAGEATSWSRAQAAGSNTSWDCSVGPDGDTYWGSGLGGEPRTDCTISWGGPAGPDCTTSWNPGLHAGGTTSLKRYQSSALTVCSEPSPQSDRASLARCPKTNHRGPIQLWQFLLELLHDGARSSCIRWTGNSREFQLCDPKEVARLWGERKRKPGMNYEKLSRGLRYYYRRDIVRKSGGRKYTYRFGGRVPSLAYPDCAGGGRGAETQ
How it was run: as §1

ELF3 = target: T5, ELF3 (Homo sapiens, UniProt P78545 1-371); conditions: protein: recombinant; tags: N-terminal GST; dsDNA, one strand shown
T5 sequence: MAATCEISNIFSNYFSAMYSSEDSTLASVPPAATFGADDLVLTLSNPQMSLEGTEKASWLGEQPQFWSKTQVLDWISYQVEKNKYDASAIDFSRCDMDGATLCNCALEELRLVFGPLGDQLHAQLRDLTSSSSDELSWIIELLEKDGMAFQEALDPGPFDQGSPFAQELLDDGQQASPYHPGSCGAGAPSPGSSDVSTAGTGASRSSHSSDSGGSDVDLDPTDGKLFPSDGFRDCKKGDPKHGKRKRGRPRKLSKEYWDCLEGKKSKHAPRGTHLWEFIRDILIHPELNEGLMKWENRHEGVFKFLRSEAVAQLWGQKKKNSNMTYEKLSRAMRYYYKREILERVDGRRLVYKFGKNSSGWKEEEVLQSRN
How it was run: as §1

CRX = CRX (Homo sapiens, UniProt O43186 1-299); conditions: protein: recombinant; tags: N-terminal GST; dsDNA, one strand shown
Chain of CRX (O43186 whole entry): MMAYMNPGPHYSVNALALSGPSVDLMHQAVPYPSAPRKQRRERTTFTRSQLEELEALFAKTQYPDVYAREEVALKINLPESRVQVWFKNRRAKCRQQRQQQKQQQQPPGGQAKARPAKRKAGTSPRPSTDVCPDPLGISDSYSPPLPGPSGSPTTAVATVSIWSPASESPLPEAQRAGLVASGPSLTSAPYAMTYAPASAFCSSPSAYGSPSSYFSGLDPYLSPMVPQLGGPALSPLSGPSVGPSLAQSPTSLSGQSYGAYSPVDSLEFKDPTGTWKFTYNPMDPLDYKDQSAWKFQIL
How it was run: as §1

ETV1 = ETV1 (Homo sapiens, UniProt P50549 1-477); conditions: protein: recombinant; tags: N-terminal GST; dsDNA, one strand shown
Chain of ETV1 (P50549 whole entry): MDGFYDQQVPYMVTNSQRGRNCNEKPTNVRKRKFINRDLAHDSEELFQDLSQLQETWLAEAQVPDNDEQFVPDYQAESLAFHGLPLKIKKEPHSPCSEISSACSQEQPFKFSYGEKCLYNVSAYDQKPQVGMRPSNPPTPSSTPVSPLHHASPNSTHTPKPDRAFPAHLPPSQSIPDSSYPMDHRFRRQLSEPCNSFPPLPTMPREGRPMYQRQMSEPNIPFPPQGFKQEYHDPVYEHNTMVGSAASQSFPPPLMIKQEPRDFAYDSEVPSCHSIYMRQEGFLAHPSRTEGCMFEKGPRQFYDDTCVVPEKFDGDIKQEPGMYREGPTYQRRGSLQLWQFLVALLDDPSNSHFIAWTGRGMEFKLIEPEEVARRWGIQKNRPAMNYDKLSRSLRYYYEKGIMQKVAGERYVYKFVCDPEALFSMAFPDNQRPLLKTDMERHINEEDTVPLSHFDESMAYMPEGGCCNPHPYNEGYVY
How it was run: as §1

ERF = target: T6, ERF (Homo sapiens, UniProt P50548 1-548); conditions: protein: recombinant; tags: N-terminal GST; dsDNA, one strand shown
T6 sequence: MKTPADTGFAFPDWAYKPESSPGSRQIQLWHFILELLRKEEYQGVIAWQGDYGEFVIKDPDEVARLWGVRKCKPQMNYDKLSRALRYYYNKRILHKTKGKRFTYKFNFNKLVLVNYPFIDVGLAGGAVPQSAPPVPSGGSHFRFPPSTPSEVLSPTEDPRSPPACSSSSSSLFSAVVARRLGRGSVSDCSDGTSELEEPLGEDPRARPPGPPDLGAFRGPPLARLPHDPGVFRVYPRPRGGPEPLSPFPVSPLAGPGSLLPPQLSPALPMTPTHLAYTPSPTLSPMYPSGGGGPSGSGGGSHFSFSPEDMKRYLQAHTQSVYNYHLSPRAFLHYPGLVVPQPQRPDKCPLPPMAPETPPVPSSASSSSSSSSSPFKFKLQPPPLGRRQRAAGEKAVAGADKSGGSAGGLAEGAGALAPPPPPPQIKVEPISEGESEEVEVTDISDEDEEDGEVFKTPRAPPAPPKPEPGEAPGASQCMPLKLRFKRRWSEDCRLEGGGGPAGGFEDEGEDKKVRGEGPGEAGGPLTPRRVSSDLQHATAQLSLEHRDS
How it was run: as §1

ETV3L = target: T7, ETV3L (Homo sapiens, UniProt Q6ZN32 1-361); conditions: protein: recombinant; tags: N-terminal GST; dsDNA, one strand shown
T7 sequence: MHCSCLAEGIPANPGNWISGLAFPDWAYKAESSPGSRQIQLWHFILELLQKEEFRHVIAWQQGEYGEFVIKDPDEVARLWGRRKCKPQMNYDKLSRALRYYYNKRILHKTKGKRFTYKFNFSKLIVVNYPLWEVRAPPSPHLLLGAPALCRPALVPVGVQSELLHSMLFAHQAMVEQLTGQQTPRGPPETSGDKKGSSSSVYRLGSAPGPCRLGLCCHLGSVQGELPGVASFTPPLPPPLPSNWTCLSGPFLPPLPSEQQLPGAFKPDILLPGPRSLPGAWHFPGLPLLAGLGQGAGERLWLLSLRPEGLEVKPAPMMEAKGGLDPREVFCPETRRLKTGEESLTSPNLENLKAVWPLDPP
How it was run: as §1

ETS2 = target: T8, ETS2 (Homo sapiens, UniProt P15036 1-469); conditions: protein: recombinant; tags: N-terminal GST; dsDNA, one strand shown
T8 sequence: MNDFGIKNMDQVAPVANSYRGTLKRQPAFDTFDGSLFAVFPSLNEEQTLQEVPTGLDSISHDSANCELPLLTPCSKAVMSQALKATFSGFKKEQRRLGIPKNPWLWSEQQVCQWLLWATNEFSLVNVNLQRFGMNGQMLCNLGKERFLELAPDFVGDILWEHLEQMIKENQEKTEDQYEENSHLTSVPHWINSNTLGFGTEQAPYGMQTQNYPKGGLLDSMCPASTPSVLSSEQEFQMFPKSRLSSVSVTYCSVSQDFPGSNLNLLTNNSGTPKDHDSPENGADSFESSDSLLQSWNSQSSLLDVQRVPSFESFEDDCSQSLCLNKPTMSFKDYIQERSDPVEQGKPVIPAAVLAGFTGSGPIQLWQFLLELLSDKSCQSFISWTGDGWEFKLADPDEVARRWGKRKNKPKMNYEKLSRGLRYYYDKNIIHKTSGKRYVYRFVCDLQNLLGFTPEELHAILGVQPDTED
How it was run: as §1

SPDEF = target: T9, SPDEF (Homo sapiens, UniProt O95238 1-335); conditions: protein: recombinant; tags: N-terminal GST; dsDNA, one strand shown
T9 sequence: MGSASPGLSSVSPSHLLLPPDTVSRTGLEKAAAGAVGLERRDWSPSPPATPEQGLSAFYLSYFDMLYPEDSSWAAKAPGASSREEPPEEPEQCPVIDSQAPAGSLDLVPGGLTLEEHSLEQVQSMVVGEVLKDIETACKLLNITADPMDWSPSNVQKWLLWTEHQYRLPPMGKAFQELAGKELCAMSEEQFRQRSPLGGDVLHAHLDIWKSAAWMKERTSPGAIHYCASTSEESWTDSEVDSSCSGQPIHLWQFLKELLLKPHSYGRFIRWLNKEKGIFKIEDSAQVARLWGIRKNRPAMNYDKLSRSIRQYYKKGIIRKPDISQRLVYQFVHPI
How it was run: as §1

ETV7 = target: T10, ETV7 (Homo sapiens, UniProt Q9Y603 1-341); conditions: protein: recombinant; tags: N-terminal GST; dsDNA, one strand shown
T10 sequence: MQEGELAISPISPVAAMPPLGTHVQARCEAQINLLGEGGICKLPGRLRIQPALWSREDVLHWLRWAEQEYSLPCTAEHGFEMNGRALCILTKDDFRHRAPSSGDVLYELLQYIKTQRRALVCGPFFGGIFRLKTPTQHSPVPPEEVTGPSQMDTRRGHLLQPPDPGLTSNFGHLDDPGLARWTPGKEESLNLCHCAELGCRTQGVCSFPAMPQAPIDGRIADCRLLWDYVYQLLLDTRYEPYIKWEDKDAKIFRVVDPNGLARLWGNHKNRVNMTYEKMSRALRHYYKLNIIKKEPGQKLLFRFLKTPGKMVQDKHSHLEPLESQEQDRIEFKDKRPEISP
How it was run: as §1

ELF5 = target: T11, ELF5 (Homo sapiens, UniProt Q9UKW6-2 1-255); conditions: protein: recombinant; tags: N-terminal GST; dsDNA, one strand shown
T11 sequence: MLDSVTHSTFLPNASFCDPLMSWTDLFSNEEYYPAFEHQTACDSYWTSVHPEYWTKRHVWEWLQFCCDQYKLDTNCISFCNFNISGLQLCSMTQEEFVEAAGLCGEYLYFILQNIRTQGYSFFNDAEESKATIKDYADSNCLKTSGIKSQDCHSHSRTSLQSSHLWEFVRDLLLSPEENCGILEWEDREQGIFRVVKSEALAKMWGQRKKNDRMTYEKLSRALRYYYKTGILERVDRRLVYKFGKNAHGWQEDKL
How it was run: as §1

ETV3 = target: T12, ETV3 (Homo sapiens, UniProt P41162-2 1-143); conditions: protein: recombinant; tags: N-terminal GST; dsDNA, one strand shown
T12 sequence: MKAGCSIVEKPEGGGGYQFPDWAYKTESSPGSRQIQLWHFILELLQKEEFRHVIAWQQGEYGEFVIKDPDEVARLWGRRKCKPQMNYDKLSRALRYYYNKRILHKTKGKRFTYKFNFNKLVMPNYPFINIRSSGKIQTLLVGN
How it was run: as §1

ETV6 = ETV6 (Homo sapiens, UniProt P41212 1-452); conditions: protein: recombinant; tags: N-terminal GST; dsDNA, one strand shown
Chain of ETV6 (P41212 whole entry): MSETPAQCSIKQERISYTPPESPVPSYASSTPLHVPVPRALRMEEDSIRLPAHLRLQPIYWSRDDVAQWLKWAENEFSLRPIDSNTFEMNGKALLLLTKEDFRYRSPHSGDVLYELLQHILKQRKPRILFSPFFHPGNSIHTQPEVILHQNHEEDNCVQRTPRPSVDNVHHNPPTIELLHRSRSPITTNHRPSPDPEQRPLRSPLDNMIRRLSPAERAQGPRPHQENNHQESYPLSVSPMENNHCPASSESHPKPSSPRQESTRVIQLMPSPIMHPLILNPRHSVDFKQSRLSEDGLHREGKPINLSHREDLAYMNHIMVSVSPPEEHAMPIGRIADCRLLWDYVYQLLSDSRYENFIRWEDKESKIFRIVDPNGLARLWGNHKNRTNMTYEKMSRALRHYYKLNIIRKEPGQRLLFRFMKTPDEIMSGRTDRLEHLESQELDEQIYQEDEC
How it was run: as §1

In the case of ACTCTA, the binding signal (FEV) is reported as 1.45 fold enrichment (6-mer frequency, TF over GST control), the binding signal (ETV5) is reported as 1.48 fold enrichment (6-mer frequency, TF over GST control) and the binding signal (HSF1) is reported as 1.63 fold enrichment (6-mer frequency, TF over GST control). The binding signal (SPIC) was 1.63 fold enrichment (6-mer frequency, TF over GST control), the binding signal (ELF4) was 1.41 fold enrichment (6-mer frequency, TF over GST control) and the binding signal (ELK4) was 1.43 fold enrichment (6-mer frequency, TF over GST control). For the same sequence, the binding signal (ETV2) was 1.41 fold enrichment (6-mer frequency, TF over GST control), the binding signal (ELF3) was 1.36 fold enrichment (6-mer frequency, TF over GST control) and the binding signal (CRX) was 1.52 fold enrichment (6-mer frequency, TF over GST control). For the same sequence, the binding signal (ETV1) was 1.42 fold enrichment (6-mer frequency, TF over GST control), the binding signal (ERF) was 1.56 fold enrichment (6-mer frequency, TF over GST control) and the binding signal (ETV3L) was 1.39 fold enrichment (6-mer frequency, TF over GST control). The binding signal (ETS2) was 1.39 fold enrichment (6-mer frequency, TF over GST control), the binding signal (SPDEF) was 1.38 fold enrichment (6-mer frequency, TF over GST control) and the binding signal (ETV7) was 1.34 fold enrichment (6-mer frequency, TF over GST control). For the same sequence, the binding signal (ELF5) was 1.41 fold enrichment (6-mer frequency, TF over GST control), the binding signal (ETV3) was 1.48 fold enrichment (6-mer frequency, TF over GST control) and the binding signal (ETV6) was 1.33 fold enrichment (6-mer frequency, TF over GST control).
